# Laboratory results reported in PubChem BioAssay (EPA / NIEHS).
# Inconclusive results are not listed. Calls of active or inactive are those of the source. How the source made its calls: active means hit-call score of the fitted dose curve at least 0.9, where 1 is the maximum; inconclusive means response in the unintended direction; inactive means score below 0.9.
# Biological target: rabbit Imidazoline 2 Central (I2C), CKB (gene 100009085) (UniProt P00567)
# Test: NVS_ENZ_rabI2C: NovaScreen (NVS) Enzymatic Assay for rabbit Imidazoline 2 Central (I2C) (AID 2283228)
# In short: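 Rabbit brain membranes, cell-free; readout by filter-based scintillation counting 1.5 hours after dosing, loss of signal vs DMSO. Initial duplicate test at 25 uM, then concentration-response with 50 uM top concentration.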
# Chain of rabbit Imidazoline 2 Central (I2C), CKB (gene 100009085) (P00567 whole entry, looked up): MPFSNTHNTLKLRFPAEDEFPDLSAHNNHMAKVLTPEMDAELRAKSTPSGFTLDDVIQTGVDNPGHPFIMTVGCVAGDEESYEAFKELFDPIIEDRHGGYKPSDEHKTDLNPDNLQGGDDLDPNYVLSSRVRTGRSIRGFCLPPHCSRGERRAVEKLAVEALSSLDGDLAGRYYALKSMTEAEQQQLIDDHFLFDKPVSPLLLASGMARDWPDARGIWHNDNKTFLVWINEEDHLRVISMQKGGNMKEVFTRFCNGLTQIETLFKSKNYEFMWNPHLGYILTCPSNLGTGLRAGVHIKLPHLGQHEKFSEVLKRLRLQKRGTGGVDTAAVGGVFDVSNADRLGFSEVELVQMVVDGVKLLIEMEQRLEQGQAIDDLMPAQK
SMILES,AC50,outcome
Cn1c(-c2ccccc2)cc(-c2ccccc2)[n+]1C,12 µM (active),–
CCN(CC)C(=O)C(C)Oc1cccc2ccccc12 (stereo unspecified),–,inactive
Cc1ccc(N=CN(C)C=Nc2ccc(C)cc2C)c(C)c1,1.21 µM (active),–
CCCN(CC)CC1COC2(CCC(C(C)(C)C)CC2)O1 (stereo unspecified),13 µM (active),–

# Biological target: rat Adenylate Cyclase, Forskolin Stimulated, Adcy5 (gene 64532) (UniProt Q04400)
# Test: NVS_ENZ_rACFSKBinding: NovaScreen (NVS) Enzymatic Assay for rat Adenylate Cyclase, Forskolin Stimulated (AID 2283232)
# In short: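 Rat forebrain membrane preparation, cell-free, read 1 h after dosing by filter-based scintillation counting. Primary screen in duplicate at 25 uM; actives (e.g. ≥30% inhibition) rerun in concentration-response up to 50 uM; fit versus DMSO.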
# Chain of rat Adenylate Cyclase, Forskolin Stimulated, Adcy5 (gene 64532) (Q04400 whole entry, looked up): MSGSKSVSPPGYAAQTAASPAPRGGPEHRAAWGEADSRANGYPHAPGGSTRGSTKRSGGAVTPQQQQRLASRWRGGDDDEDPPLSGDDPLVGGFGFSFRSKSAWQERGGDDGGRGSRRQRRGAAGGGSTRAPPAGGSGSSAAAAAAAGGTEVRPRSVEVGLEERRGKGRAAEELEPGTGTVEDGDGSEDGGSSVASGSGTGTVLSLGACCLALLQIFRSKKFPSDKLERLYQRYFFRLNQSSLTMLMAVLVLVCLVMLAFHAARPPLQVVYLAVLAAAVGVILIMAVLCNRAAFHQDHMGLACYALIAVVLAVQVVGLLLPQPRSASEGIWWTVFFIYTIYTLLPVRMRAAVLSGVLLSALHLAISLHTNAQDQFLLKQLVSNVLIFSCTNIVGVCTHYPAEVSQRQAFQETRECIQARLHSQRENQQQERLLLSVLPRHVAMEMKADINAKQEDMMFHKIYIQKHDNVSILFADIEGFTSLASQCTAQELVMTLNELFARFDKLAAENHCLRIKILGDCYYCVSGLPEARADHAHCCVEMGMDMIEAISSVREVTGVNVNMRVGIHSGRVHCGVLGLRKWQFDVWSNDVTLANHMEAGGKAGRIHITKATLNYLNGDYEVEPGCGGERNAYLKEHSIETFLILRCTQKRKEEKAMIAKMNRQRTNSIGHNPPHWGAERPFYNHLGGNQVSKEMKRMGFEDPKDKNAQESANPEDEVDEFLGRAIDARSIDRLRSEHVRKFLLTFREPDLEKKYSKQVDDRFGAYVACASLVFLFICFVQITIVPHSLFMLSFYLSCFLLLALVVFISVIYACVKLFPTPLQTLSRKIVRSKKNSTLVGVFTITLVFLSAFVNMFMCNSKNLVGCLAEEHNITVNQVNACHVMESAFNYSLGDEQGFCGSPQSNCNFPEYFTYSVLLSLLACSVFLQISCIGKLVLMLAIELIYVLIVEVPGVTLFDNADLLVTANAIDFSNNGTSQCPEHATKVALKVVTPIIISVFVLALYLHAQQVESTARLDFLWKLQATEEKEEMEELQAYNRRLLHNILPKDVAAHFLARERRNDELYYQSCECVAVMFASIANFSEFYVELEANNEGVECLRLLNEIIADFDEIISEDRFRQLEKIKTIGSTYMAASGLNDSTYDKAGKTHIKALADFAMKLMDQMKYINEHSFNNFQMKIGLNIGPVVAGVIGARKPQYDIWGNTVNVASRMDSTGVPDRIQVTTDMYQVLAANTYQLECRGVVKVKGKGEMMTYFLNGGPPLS
row,SMILES,outcome
1,COP(=S)(OC)SCn1nnc2ccccc2c1=O,inactive
2,O=C1C2CC=CCC2C(=O)N1SC(Cl)(Cl)Cl (stereo unspecified),inactive
3,CO/N=C(/C1=NOCCO1)c1ccccc1Oc1ncnc(Oc2ccccc2Cl)c1F,inactive

# Biological target: rat Acetylcholinesterase (AChE), Ache (gene 83817) (UniProt P37136)
# Test: NVS_ENZ_rAChE: NovaScreen (NVS) Enzymatic Assay for rat Acetylcholinesterase (AChE) (AID 2283233)
# In short: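 Rat brain membrane acetylcholinesterase activity measured colorimetrically 0.33 h after compound addition, loss of signal relative to DMSO. Primary screen in duplicate at 25 uM; actives re-run as concentration-response with 50 uM top concentration.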
# Chain of rat Acetylcholinesterase (AChE), Ache (gene 83817) (P37136 whole entry, looked up): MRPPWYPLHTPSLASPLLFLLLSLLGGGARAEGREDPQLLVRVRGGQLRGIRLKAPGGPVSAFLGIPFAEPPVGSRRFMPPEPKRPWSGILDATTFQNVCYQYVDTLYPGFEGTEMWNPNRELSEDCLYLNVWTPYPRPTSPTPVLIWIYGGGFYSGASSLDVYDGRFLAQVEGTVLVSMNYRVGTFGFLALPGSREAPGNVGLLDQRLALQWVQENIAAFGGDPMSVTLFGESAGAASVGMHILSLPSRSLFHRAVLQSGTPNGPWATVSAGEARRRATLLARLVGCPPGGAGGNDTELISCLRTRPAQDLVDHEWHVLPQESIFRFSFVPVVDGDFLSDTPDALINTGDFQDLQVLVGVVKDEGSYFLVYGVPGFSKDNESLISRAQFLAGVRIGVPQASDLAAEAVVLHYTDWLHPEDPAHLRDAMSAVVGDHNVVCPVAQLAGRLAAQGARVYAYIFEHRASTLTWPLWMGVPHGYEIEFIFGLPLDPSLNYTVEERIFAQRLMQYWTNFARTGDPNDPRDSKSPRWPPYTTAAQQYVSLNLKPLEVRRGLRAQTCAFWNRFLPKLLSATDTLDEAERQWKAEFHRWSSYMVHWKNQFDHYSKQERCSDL
SMILES,outcome,AC50
CCNC(=O)NC(=O)C(C#N)=NOC,inactive,–
Nc1c(Cl)c(Cl)nc(C(=O)O)c1Cl,inactive,–
COP(=S)(OC)SCn1nnc2ccccc2c1=O,inactive,–
CC(C)N1C(=O)N(c2ccccc2)CSC1=NC(C)(C)C,inactive,–
O=c1n(Cl)c(=O)n(Cl)c(=O)n1Cl,inactive,–
CNC(=O)Oc1cccc2ccccc12,–,6.15 µM (active)
CCOP(=O)(OCC)Oc1nc(Cl)c(Cl)cc1Cl,–,0.488 µM (active)
N#CN=C1SCCN1Cc1ccc(Cl)nc1,–,16.6 µM (active)

# Biological target: rat Catechol-O-Methyl Transferase (COMT), Comt (gene 24267) (UniProt P22734)
# Test: NVS_ENZ_rCOMT: NovaScreen (NVS) Enzymatic Assay for rat Catechol-O-Methyl Transferase (COMT) (AID 2283235)
# In short: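 Cell-free enzyme activity with protein extracted from rat dorsal striatum, measured by HPLC with absorbance detection. Compounds screened at 25 uM in duplicate; actives then run in concentration-response up to 50 uM, loss of signal versus DMSO.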
# Chain of rat Catechol-O-Methyl Transferase (COMT), Comt (gene 24267) (P22734 whole entry, looked up): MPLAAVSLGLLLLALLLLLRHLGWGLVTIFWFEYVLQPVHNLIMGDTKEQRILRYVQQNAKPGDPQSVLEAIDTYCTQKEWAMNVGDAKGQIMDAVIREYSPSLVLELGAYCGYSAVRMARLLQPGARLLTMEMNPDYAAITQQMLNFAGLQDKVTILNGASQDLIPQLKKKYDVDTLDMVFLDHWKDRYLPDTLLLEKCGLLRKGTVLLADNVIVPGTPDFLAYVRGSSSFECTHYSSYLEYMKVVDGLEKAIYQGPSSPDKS
SMILES,outcome,AC50
O=P(O)(O)CCCl,inactive,–
CCOP(=O)(OCC)Oc1nc(Cl)c(Cl)cc1Cl,inactive,–
O=C1C2CC=CCC2C(=O)N1SC(Cl)(Cl)Cl (stereo unspecified),inactive,–
Cc1nc(N(C)C)nc(OC(=O)N(C)C)c1C,–,0.991 µM (active)

# Biological target: rat Constitutive Nitric Oxide Synthase (CNOS), Nos1 (gene 24598) (UniProt P29476)
# Test: NVS_ENZ_rCNOS: NovaScreen (NVS) Enzymatic Assay for rat Constitutive Nitric Oxide Synthase (CNOS) (AID 2283236)
# In short: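 Enzyme activity in rat brain membrane preparation, read 1 h after dosing by filter-based radiometric scintillation counting. Primary screen in duplicate at 25 uM; actives (e.g., ≥30% inhibition) then run in concentration-response up to 50 uM.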
# Chain of rat Constitutive Nitric Oxide Synthase (CNOS), Nos1 (gene 24598) (P29476 whole entry, looked up): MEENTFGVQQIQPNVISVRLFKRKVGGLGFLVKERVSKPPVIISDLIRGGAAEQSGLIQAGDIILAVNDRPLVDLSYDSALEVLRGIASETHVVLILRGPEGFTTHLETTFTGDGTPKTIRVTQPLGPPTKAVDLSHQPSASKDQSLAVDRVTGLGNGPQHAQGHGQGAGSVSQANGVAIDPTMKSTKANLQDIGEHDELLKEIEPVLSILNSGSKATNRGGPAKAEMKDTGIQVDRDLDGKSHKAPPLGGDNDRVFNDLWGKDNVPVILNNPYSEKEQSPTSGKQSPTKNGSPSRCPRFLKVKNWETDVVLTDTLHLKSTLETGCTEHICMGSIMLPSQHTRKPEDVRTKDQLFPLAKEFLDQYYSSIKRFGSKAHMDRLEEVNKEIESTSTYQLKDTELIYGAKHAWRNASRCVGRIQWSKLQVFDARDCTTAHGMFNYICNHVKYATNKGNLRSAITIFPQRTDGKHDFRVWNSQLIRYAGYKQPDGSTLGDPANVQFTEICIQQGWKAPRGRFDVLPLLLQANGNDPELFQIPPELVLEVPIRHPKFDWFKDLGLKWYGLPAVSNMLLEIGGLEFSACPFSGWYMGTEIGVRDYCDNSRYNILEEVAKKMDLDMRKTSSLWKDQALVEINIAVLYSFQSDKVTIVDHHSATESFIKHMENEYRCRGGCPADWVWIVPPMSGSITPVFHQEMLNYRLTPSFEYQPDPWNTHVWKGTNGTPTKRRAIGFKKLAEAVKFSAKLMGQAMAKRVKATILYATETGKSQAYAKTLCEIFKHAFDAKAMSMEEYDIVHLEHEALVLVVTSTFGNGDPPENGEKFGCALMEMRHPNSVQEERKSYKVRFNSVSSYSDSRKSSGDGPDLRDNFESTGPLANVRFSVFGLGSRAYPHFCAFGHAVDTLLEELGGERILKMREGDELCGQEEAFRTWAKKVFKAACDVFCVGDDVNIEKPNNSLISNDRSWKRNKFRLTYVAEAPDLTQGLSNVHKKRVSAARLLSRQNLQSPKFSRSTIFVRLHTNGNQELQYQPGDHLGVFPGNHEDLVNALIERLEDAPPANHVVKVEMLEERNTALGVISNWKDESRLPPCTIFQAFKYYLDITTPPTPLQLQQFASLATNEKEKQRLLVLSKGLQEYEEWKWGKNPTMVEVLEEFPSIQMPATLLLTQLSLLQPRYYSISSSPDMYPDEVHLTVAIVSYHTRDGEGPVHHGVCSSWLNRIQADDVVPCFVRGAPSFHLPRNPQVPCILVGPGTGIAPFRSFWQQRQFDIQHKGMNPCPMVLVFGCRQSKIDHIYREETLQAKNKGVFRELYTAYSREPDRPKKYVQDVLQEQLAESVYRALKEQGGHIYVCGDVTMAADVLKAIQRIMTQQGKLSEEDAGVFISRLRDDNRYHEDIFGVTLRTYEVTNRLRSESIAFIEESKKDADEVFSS
SMILES,AC50,outcome
CCNC(=O)NC(=O)C(C#N)=NOC,9.03 µM (active),–
COP(=S)(OC)SCn1nnc2ccccc2c1=O,–,inactive
COC(=O)c1c(C(F)F)nc(C(F)(F)F)c(C2=NCCS2)c1CC(C)C,–,inactive
CS(=O)(=O)c1ccc(C(=O)C2C(=O)CCCC2=O)c([N+](=O)[O-])c1,–,inactive

# Test system: rat Monoamine Oxidase, MAO-A, Peripheral (MAOAP), gene 29253
# Test: NVS_ENZ_rMAOAP: NovaScreen (NVS) Enzymatic Assay for rat Monoamine Oxidase, MAO-A, Peripheral (MAOAP) (AID 2283237)
# Method: NVS_ENZ_rMAOAP is a biochemical, single-readout assay that uses extracted gene-proteins from Rat liver mitochondrial membranes in a tissue-based cell-free assay. Measurements were taken 1.17 hours after chemical dosing in a 96-well plate.NVS_ENZ_rMAOAP is one of one assay component(s) measured or calculated from the NVS_ENZ_rMAOAP assay. It is designed to make measurements of enzyme activity, a form of enzyme reporter, as detected with scintillation counting signals by Lysate-based radiodetection technology.Data from the assay component NVS_ENZ_rMAOAP was analyzed into 1 assay endpoint. This assay endpoint, NVS_ENZ_rMAOAP, was analyzed in the positive analysis fitting direction relative to DMSO as the negative control and baseline of activity. Using a type of enzyme reporter, loss-of-signal activity can be used to understand changes in the enzymatic activity as they relate to the gene Maoa. Furthermore, this assay endpoint can be referred to as a primary readout, because this assay has produced multiple assay endpoints where this one serves a enzymatic activity function. To generalize the intended target to other relatable targets, this assay endpoint is annotated to the oxidoreductase intended target family, where the subfamily is monoamine oxidase.
# Binding assays used specific radioligands (tritiated, iodinated) with non-radioactive competitive displacement ligands in agonist or antagonist protocols (as indicated) and various reference compounds and inhibitors to titrate specific binding to receptors and transporters. Most enzyme assays (CYPs, kinases, phosphatases, proteases, HDACs) used recombinant protein and specific substrates (fluorescence mostly, some colorimetric and radioactive) and inhibitors, followed by a biochemical separation of substrate and product. All assays for the biochemical HTS were initially run in duplicate at a single concentration (10 uM for CYP450 assays and 25 uM for all others). […] Each assay was run with positive and negative controls, and concurrent controls on every plate. The follow-up (secondary) screen tested active chemical-pairs in concentration series, as well as a few additional assays not tested in the primary screen, some selected negative inactives, and several cases re-run in the concentration series for confirmatory purposes.
SMILES,outcome,AC50
COP(=S)(OC)SCn1nnc2ccccc2c1=O,inactive,–
CC(C)N1C(=O)N(c2ccccc2)CSC1=NC(C)(C)C,inactive,–
Cc1nc(N(C)C)nc(OC(=O)N(C)C)c1C,–,10.4 µM (active)
COC(=O)c1c(C(F)F)nc(C(F)(F)F)c(C2=NCCS2)c1CC(C)C,inactive,–

# Biological target: rat Monoamine Oxidase, MAO-B, Peripheral (MAOBP), Maob (gene 25750) (UniProt P19643)
# Test: NVS_ENZ_rMAOBP: NovaScreen (NVS) Enzymatic Assay for rat Monoamine Oxidase, MAO-B, Peripheral (MAOBP) (AID 2283242)
# Chain of rat Monoamine Oxidase, MAO-B, Peripheral (MAOBP), Maob (gene 25750) (P19643 whole entry, looked up): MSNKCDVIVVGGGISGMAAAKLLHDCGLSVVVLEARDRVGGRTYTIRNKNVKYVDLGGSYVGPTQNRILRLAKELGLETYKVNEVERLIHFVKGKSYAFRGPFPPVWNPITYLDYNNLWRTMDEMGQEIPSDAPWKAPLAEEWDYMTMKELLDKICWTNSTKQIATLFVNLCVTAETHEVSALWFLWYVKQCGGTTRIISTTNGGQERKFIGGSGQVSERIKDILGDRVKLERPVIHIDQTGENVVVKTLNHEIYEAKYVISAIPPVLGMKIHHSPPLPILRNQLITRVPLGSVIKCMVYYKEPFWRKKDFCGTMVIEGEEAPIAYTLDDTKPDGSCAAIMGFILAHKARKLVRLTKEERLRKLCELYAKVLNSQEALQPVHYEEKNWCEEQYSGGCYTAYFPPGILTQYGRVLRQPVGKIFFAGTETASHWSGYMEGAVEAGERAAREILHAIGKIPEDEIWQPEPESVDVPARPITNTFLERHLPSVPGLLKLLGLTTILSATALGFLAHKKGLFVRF
SMILES,outcome,AC50
COP(=S)(OC)SCn1nnc2ccccc2c1=O,inactive,–
CC(C)N1C(=O)N(c2ccccc2)CSC1=NC(C)(C)C,inactive,–
CNC(=O)Oc1cccc2ccccc12,–,25 µM (active)
CCCN(CC)CC1COC2(CCC(C(C)(C)C)CC2)O1 (stereo unspecified),inactive,–
